Compound activity: PubChem BioAssay, National Center for Advancing Translational Sciences (NCATS)
HepG2 tox: qHTS for Inhibitors of TGF-b: Cytotox Counterscreen; hit rate 0.76% among 410,000; HepG2 CAGA-GFP viability, ATP luminescence, 18 h; Potency, µM (highest dose often 46.1 µM), most hits filed as cytotoxic; AID 588856, 2011
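CellTiter-Glo luminescence gave cytotoxicity after 18 hours at 37 degrees C. The cells were HepG2 CAGA-GFP in 1% FBS DMEM, stimulated with 500 pg/mL TGF-beta after compound addition. %Activity was normalised to no-cell wells (complete cell-killing) and DMSO (no toxicity), and curves were fitted and classified.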
TGFb inhibitor: qHTS for Inhibitors of TGF-b; Potency, µM (titrated, usually from 46.1 µM), actives largely listed as inhibitors; hit rate 1.2% among 410,000; HepG2 CAGA-GFP TGF-b/SMAD3 reporter, GFP fluorescence, 18 h; TGF-beta stimulated, 500 pg/mL final; further: nearly all actives have a fitted effect of over 65% in size
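Cell-based qHTS in HEPG2 carrying a CAGA-GFP Smad reporter; compounds added before 500 pg/mL final TGF-beta, 18 h incubation at 37 degrees C, GFP fluorescence quantified per cell by imaging cytometry.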
DT40 TDP1 no CPT: qHTS for Inhibitors of human tyrosyl-DNA phosphodiesterase 1 (TDP1): qHTS in cells in absence of CPT | Potency, µM (top dose mostly 46.2 µM), most hits filed as inhibitors | hit rate 15% among 420,000 | DT40 Tdp1-/- hTDP1 cells, no CPT, ATP luminescence, 48 h | AID 686978, 2013; further: nearly all actives have a fitted effect of over 55% in size
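Seeded 400 DT40-hTDP1 cells/well (vehicle DMSO, no 20 nM CPT); pinned compounds; ≥48 hr at 37 °C; CellTiter-Glo luminescence as viability measure.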
DT40 TDP1 CPT: qHTS for Inhibitors of human tyrosyl-DNA phosphodiesterase 1 (TDP1): qHTS in cells in presence of CPT. chicken DT40 Tdp1-/-;hTDP1 cells + 20 nM CPT, ATP luminescence, 48 h. Potency, µM (top dose mostly 46.2 µM), usual class: inhibitors. hit rate 12% among 420,000; further: nearly all actives have a fitted effect of over 55% in size
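Chicken DT40 Tdp1-/- cells stably complemented with human TDP1 were seeded at 400 cells/well in medium containing 20 nM camptothecin, exposed to pin-transferred compounds, and grown at 37 °C for at least 48 hr. Viability was read as ATP luminescence.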
ATXN2 expr inh: Primary qHTS for Inhibitors of ATXN expression | Potency, µM (top dose mostly 57 µM), usual class: inhibitors | HEK-293 ATXN2-luciferase reporter, luminescence, 24 h | hit rate 0.72% among 360,000; further: nearly all actives have a fitted effect of over 55% in size
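qHTS (up to 57 uM final) was run with 24 h compound exposure of reporter cells at 37 °C. Each well was multiplexed: SteadyGlo luminescence measured ATXN2-luciferase expression after a fluorogenic Gly-Phe-AFC viability readout (25 uM final).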
S2 tox: Viability Counterscreen for Primary qHTS for Inhibitors of ATXN expression. S2 cells (HEK-293 line with an ATXN2-luciferase reporter) viability, CellTiter-Fluor protease fluorescence, 24 h. Potency, µM (highest dose often 56.7 µM), usual class: cytotoxic. hit rate 0.49% among 400,000; further: nearly all actives have a fitted effect of over 40% in size
Large screens that a line does not name were inactive. In the library only some 17% were active in any assay of this set; here they are far more common. The call rests on the fitted dose curve; in most records, active means well fitted curve in the direction sought with a large enough effect; inconclusive means small, poorly fitted or top-dose-only effect, or another doubt; inactive means no such curve, though single readings can be large; an effect the other way counts as inactive or inconclusive.

O=C(Nc1ccc(Cl)cc1)N1CC1	DT40 TDP1 no CPT 15µM, DT40 TDP1 CPT 8.2µM, S2 tox inconclusive
O=C(Nc1ccc2nc(SCC(=O)N3CCOCC3)sc2c1)c1ccc(Cl)cc1	TGFb inhibitor inconclusive, DT40 TDP1 no CPT 7.3µM, DT40 TDP1 CPT inconclusive (no result: ATXN2 expr inh, S2 tox)
CCC(=O)O[C@]1(c2ccccc2)CCN(C)C[C@H]1C	none (no result: HepG2 tox, TGFb inhibitor, ATXN2 expr inh, S2 tox)
CCc1ccc(-c2nc(CN3CCCC(C(=O)NCc4ccc(C)cc4)C3)c(C)o2)cc1 (configuration not stated)	TGFb inhibitor inconclusive, DT40 TDP1 no CPT 5.8µM, DT40 TDP1 CPT 8.2µM
O=C1C2CCN(CC2)C1Cc1ccc(OCCOc2ccccc2)cc1 (configuration not stated)	DT40 TDP1 no CPT inconclusive, DT40 TDP1 CPT 29µM
O=C(O)CP(=O)(O)c1ccc(Cl)cc1	TGFb inhibitor inconclusive
Oc1ccc(C2NCc3ccccc3-n3cccc32)cc1Cl (configuration not stated)	DT40 TDP1 no CPT inconclusive, DT40 TDP1 CPT inconclusive
Cc1ccc([C@@H]2CC(=O)[C@@H]3CN(S(=O)(=O)c4ccccc4C)[C@H](c4ccc(Cl)cc4)C[C@@H]3N2S(=O)(=O)c2ccc(C)cc2)cc1	DT40 TDP1 no CPT 26µM, DT40 TDP1 CPT inconclusive, S2 tox inconclusive
COc1ccc2c(c1OC)CN1CCc3cc4c(cc3C1C2)OCO4 (configuration not stated)	DT40 TDP1 no CPT inconclusive, DT40 TDP1 CPT 21µM
CC(=O)CC1CCCCN1 (configuration not stated)	none (no result: HepG2 tox, TGFb inhibitor, ATXN2 expr inh, S2 tox)
c1cc2n(c1)-c1c(ccc3c1OCO3)CNC2c1ccc2c(c1)OCO2 (configuration not stated)	DT40 TDP1 no CPT 13µM, DT40 TDP1 CPT inconclusive
C=CCN1C(=O)NC(=O)/C(=C/C=C/c2ccccc2)C1=O	TGFb inhibitor inconclusive, DT40 TDP1 no CPT 23µM, DT40 TDP1 CPT 16µM
CN(C(=O)Oc1ccc(C(=O)c2ccc(Cl)cc2)cc1)c1ccccc1	DT40 TDP1 no CPT 16µM, DT40 TDP1 CPT 23µM
CCCCCn1c(NC(=O)c2ccco2)c(C(=O)OCC)c2nc3ccccc3nc21	HepG2 tox 16µM, TGFb inhibitor 20µM, DT40 TDP1 no CPT 16µM, DT40 TDP1 CPT 21µM, ATXN2 expr inh inconclusive
CNC(=O)COC(=O)c1ccc(-c2nc3ccccc3s2)s1	DT40 TDP1 no CPT inconclusive
O=C1NCN(c2ccccc2)C12CCN(C(c1ccnc3ccccc13)c1nnnn1C1CCCCC1)CC2 (configuration not stated)	DT40 TDP1 no CPT inconclusive, DT40 TDP1 CPT inconclusive
Cc1ccc(-c2csc(NC(CO)c3nc4ccccc4n3CCOCCO)n2)cc1 (configuration not stated)	TGFb inhibitor inconclusive, DT40 TDP1 no CPT 23µM, DT40 TDP1 CPT inconclusive
Fc1ccc(CCNCc2ccccc2Cl)cc1	none
NC1(C(=O)O)CCCc2ccc(N(CCCl)CCCl)cc21 (configuration not stated)	DT40 TDP1 no CPT 2.3µM, DT40 TDP1 CPT 1.6µM, ATXN2 expr inh inconclusive
Oc1ccc2c3c1O[C@H]1[C@@H](O)CC[C@@]4(O)C(C2)N(CC2CCC2)CCC314 (some centres not stated)	none (no result: HepG2 tox, TGFb inhibitor, ATXN2 expr inh, S2 tox)
CN(C)CCc1nn[nH]n1	none
Cc1ccc(NCc2cccn2-c2nnc(N3CCC(C(=O)NCc4ccc(OC(C)C)cc4)CC3)s2)cc1	DT40 TDP1 no CPT 18µM, DT40 TDP1 CPT inconclusive (no result: TGFb inhibitor, ATXN2 expr inh, S2 tox)
Cc1nc2ccccc2c(=O)n1-c1c(Cl)cccc1Cl	DT40 TDP1 no CPT 18µM, DT40 TDP1 CPT 23µM, S2 tox inconclusive (no result: ATXN2 expr inh)
CCCNC(=O)c1c(N)n(Cc2ccc3c(c2)OCO3)c2nc3ccccc3nc12	TGFb inhibitor inconclusive
COC(=O)C1=C(c2cc3ccccc3s2)C[C@@H]2CC[C@H]1N2C(=O)N1CCCCC1	TGFb inhibitor inconclusive, DT40 TDP1 no CPT 6.5µM, DT40 TDP1 CPT 2.9µM, S2 tox inconclusive
Cc1cccc(-n2c(C)nc3ccccc3c2=O)n1	none
CCN1CCN(Cc2cc(Br)cc(Br)c2O)CC1	DT40 TDP1 no CPT 16µM, DT40 TDP1 CPT inconclusive
CNCc1ccccc1	DT40 TDP1 no CPT inconclusive (no result: HepG2 tox, TGFb inhibitor)
CCOC(=O)CSc1ccc(C(=O)N2CCC3(CC2)OCCO3)cc1[N+](=O)[O-]	none
COc1cc2c(cc1OC)C(C1c3cc4c(cc3CCN1C)OCO4)OC2=O (configuration not stated)	ATXN2 expr inh inconclusive
CCNC(=O)CCSc1nc2cc(Cl)ccc2o1	TGFb inhibitor inconclusive, DT40 TDP1 no CPT inconclusive
CC(C)(O)/C=C/C(=O)C(C)(O)C1C(O)CC2(C)C3CC=C4C(C=C(O)C(=O)C4(C)C)C3(C)C(=O)CC12C (configuration not stated)	TGFb inhibitor inconclusive, DT40 TDP1 no CPT 0.016µM, DT40 TDP1 CPT 0.037µM, ATXN2 expr inh inconclusive, S2 tox 2.4µM
c1ccc(C(OCCN2CCN(c3ncccn3)CC2)c2ccccc2)cc1	DT40 TDP1 no CPT inconclusive, DT40 TDP1 CPT inconclusive
O=C1NC(=O)N(CCc2ccc(F)cc2)C(=O)/C1=C\C=C\c1ccccc1	DT40 TDP1 no CPT 3.7µM, DT40 TDP1 CPT 2.3µM
Brc1cccc(CNCCc2ccc3c(c2)OCO3)c1	DT40 TDP1 no CPT inconclusive, DT40 TDP1 CPT inconclusive (no result: ATXN2 expr inh, S2 tox)
CCOC(=O)c1cc(-c2ccccc2)n(CCCC(=O)Nc2ccc(C)c(C)c2)c1C	TGFb inhibitor inconclusive, DT40 TDP1 no CPT 3.7µM, DT40 TDP1 CPT 16µM (no result: ATXN2 expr inh, S2 tox)
Nc1c(C(=O)Nc2ccc(OC(F)(F)F)cc2)sc2nc3c(cc12)N1CCC3CC1	DT40 TDP1 no CPT 18µM, DT40 TDP1 CPT 16µM (no result: ATXN2 expr inh, S2 tox)
CN(C)C(=O)Oc1ccc(OC(=O)c2ccccc2)cc1	none
COC(=O)C1=C(c2cc3ccccc3s2)C[C@@H]2CC[C@H]1N2C(=O)N1CCC(O)CC1	DT40 TDP1 no CPT 23µM, DT40 TDP1 CPT 15µM
CCN(CC)C(=O)c1ccc(NC(=O)CCn2nc(-c3ccc(Cl)cc3)c3ccccc3c2=O)cc1	TGFb inhibitor inconclusive, DT40 TDP1 no CPT 18µM, DT40 TDP1 CPT inconclusive, ATXN2 expr inh inconclusive, S2 tox inconclusive
O=[N+]([O-])c1ccc(N2CCCC2)c2ncccc12	none
